This is part of a sample that, as a whole, favours compounds with a hit. Of some 83,000 tested, about 20% had one in any assay.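 Assay: single dose, 48 h. Readout: percent growth (0 = no net growth; negative = cell death). Active: <10.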 Unmarked numbers belong to inactive results. Activity calls are given as the source filed them.

This test has as its system MDA-MB-468 breast. Nature of the test: NCI-60 one-dose screen, 48 h (100 = growth as untreated, 0 = no growth, -100 = all killed). Conditions: 10 µM unless noted.
As to `CCN1C(=O)N(CC)C2C1NN=c1s/c(=C3\C(=O)N(CCc4ccccc4)c4ccccc43)c(=O)n12` (configuration not stated), the growth was -11.3% (active).

Take `O=C(Nc1ccccc1)Nc1nc2ccc([N+](=O)[O-])cc2[nH]1`: the growth was 22.1%.

Turning to `Cc1ncc(C(=O)Nc2ccc(CN3CCN(C)CC3)c(C(F)(F)F)c2)cc1C#Cc1cncc2ncccc12`, the growth was 99.3%.

As for `Cc1cc2nc3c4cc(N)ccc4n(CCN(C)C)c3nc2cc1C`, the growth was -5.6% (active).

`COc1cc(OC)cc(C2C3=C(COC3=O)Nc3cc(OC)ccc32)c1` (configuration not stated): the growth was -8.19% (active).

`Cc1ccc(S(=O)(=O)N2CCc3ccc(O)c4c3C2CCc2ccccc2-4)cc1` (configuration not stated): the growth is 106%.

Consider `O=c1[nH]c(N2CCOCC2)nc2scc(-c3ccccc3)c12`, for which the growth is 86.2%.

Take `CCN1CCN(CCOc2ccc(CNc3ccc4nc(CCC5CCCCC5)[nH]c4c3)cc2)CC1`: the growth is 35%.

As to `Nc1ccc2c(c1)Cc1cc(Cl)c(Cl)cc1-2`, the growth was 34.4%.

Take `CCCc1cc2c(=O)c(C(=O)OC)c[nH]c2cc1N(CC)CC`: the growth is 119%.

For `CC(C)(CNC1CCCCC1)OC(=O)c1ccccc1`, the growth was 94.3%.

As to `CCOC(CNCc1cc(C)c2[nH]c3ccccc3c2c1C)OCC`, the growth is 67.6%.

With `COc1ccc(-n2c(SCC(=O)Nc3ccc(-c4nc5ccccc5[nH]4)cc3)nc3ccccc3c2=O)cc1`, the growth is -88.2% (active).

As to `Cc1ccc(-c2nc(N3CCCNCC3)c3oc(-c4ccccc4)nc3n2)cc1`, the growth is -76.2% (active).

As to `CC(=O)Oc1cc2cnc3c4cc(OC(C)=O)c(OC(C)=O)cc4ccc3c2cc1OC(C)=O`, the growth is -7.77% (active).

In the case of `COc1cc(/C(C)=C(\c2ccc(Cl)cc2)c2ccc(OCCN3CCCC3)cc2)ccc1F`, the growth was 57.3%.

Consider `Cc1nn(-c2nc3ccccc3[nH]2)c2c1C(c1ccc(OCc3ccc(F)cc3)cc1)CC(=O)N2` (configuration not stated), for which the growth was 65.3%.

On to `COc1ccc(-c2nn(-c3cccc(NC(=O)c4cccc(C(F)(F)F)c4)c3)cc2-c2ccncc2)cc1Cl`, for which the growth was 31.4%.

With `Cc1cc(Cl)nc(N(CCCNc2ccnc3cc(Cl)ccc23)Cc2ccccn2)n1`, the growth was 0.122% (active).

As for `COc1ccc(-c2nc(SCC(C)C)nc(Nc3ccc(C(=O)O)cc3)c2C#N)cc1`, the growth is 91.3%.

For the molecule `CC1(C)CC[C@]2(C(=O)NCCNCCN)CC[C@]3(C)C(=CC[C@@H]4[C@@]5(C)CCC(=O)C(C)(C)[C@@H]5CC[C@]43C)[C@@H]2C1`, the growth is -67% (active).

For `Cc1ccc(/C=C2/C(=O)N(C)c3ccc(S(=O)(=O)Nc4ccc(C(C)(C)C)cc4)cc32)s1`, the growth was 63.1%.

In the case of `CC1(c2ccccc2)OC1C(=O)O` (configuration not stated), the growth is 99.2%.

Turning to `CC(C)=CCNc1ncnc2c1ncn2C1OC(COP(=O)(O)O)C(O)C1O` (configuration not stated), the growth was 23.3%.

Regarding `O=C(Nc1ccc(Oc2ccc(F)cc2)c(Cl)c1)c1cnccn1`, the growth is 31.8%.

As for `COc1ccc(OC)c(-c2nc(SCC(=O)c3ccc(Br)cc3)nc(Nc3ccc(S(N)(=O)=O)cc3)c2C#N)c1`, the growth was 43.9%.

Turning to `CCN(CC)CCC(=O)c1cccc2ccccc12`, the growth was 84.5%.
